Results as given in PubChem BioAssay AID1159580 (chemical genetic matrix, 2015).
“And” between values parts separate entries of the source, which are not always exact repeats. Equal values may be shown once. In all, about 5,500 compounds went through this assay and about 2,000 (36%) were called active. About 18% were inconclusive and are not listed. Rule as the data show it: active = normalized growth mostly below about 0.91 (no sharp cut-off); inconclusive = no clear call, values can overlap the other calls; inactive = mostly above about 0.92. This is one part of the list.

Assay: chemical genetic growth profiling, strain panel (AID 1159580);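 also: tested at 20 µM; growth read once vehicle control cultures reached saturation at 30 °C; 1 = growth at the plate median or of vehicle wells; lower values mean less growth of the strain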
Details: S. cerevisiae deletion strains, growth OD

Which results are given for `CC(C(=O)O)c1ccc2c(c1)[nH]c1ccc(Cl)cc12` (configuration not stated)?
normalized growth (locus YAL013W, strain DEP1, stronger effect = lower value): 1.02 (inactive); normalized growth (locus YAL021C, strain ccr4, stronger effect = lower value): 0.949 (inactive); normalized growth (locus YAL026C, strain drs2, stronger effect = lower value): 0.953 (inactive); normalized growth (locus YAL030W, strain snc1, stronger effect = lower value): 0.979 (inactive); normalized growth (locus YBL061C, strain skt5, stronger effect = lower value): 0.955 (inactive); normalized growth (locus YBR009C, strain hhf1, stronger effect = lower value): 0.979 (inactive); normalized growth (locus YBR021W, strain FUR4, stronger effect = lower value): 1 (inactive); normalized growth (locus YBR023C, strain chs3, stronger effect = lower value): 0.973 (inactive); normalized growth (locus YBR171W, strain sec66, stronger effect = lower value): 0.981 (inactive); normalized growth (locus YBR229C, strain ROT2, stronger effect = lower value): 1.01 (inactive); normalized growth (locus YBR231C, strain swc5, stronger effect = lower value): 0.981 (inactive); normalized growth (locus YBR279W, strain paf1, stronger effect = lower value): 0.957 (inactive); normalized growth (locus YCL011C, strain gbp2, stronger effect = lower value): 1 (inactive); normalized growth (locus YCL016C, strain dcc1, stronger effect = lower value): 0.951 (inactive); normalized growth (locus YCL029C, strain bik1, stronger effect = lower value): 0.982 (inactive); normalized growth (locus YCL061C, strain MRC1, stronger effect = lower value): 0.978 (inactive); normalized growth (locus YCL069W, strain vba3, stronger effect = lower value): 1.01 (inactive); normalized growth (locus YCR088W, strain abp1, stronger effect = lower value): 0.973 (inactive); normalized growth (locus YDL005C, strain med2, stronger effect = lower value): 0.975 (inactive); normalized growth (locus YDL035C, strain GPR1, stronger effect = lower value): 1 (inactive); normalized growth (locus YDL040C, strain nat1, stronger effect = lower value): 0.978 (inactive); normalized growth (locus YDL074C, strain BRE1, stronger effect = lower value): 1.03 (inactive); normalized growth (locus YDL101C, strain DUN1, stronger effect = lower value): 1.02 (inactive); normalized growth (locus YDL134C, strain PPH21, stronger effect = lower value): 1.01 (inactive); normalized growth (locus YDL185W, strain tfp1, stronger effect = lower value): 0.948 (inactive); normalized growth (locus YDL192W, strain arf1, stronger effect = lower value): 0.954 (inactive); normalized growth (locus YDR001C, strain nth1, stronger effect = lower value): 0.996 (inactive); normalized growth (locus YDR069C, strain doa4, stronger effect = lower value): 0.984 (inactive); normalized growth (locus YDR101C, strain arx1, stronger effect = lower value): 0.972 (inactive); normalized growth (locus YDR137W, strain rgp1, stronger effect = lower value): 0.945 (inactive); normalized growth (locus YDR150W, strain NUM1, stronger effect = lower value): 1.02 (inactive); normalized growth (locus YDR159W, strain sac3, stronger effect = lower value): 0.895 (inactive); normalized growth (locus YDR162C, strain NBP2, stronger effect = lower value): 1.02 (inactive); normalized growth (locus YDR195W, strain ref2): 1.01 (inactive); normalized growth (locus YDR297W, strain sur2, stronger effect = lower value): 0.983 (inactive); normalized growth (locus YDR318W, strain mcm21, stronger effect = lower value): 0.972 (inactive); normalized growth (locus YDR334W, strain swr1, stronger effect = lower value): 0.994 (inactive); normalized growth (locus YDR335W, strain msn5, stronger effect = lower value): 0.984 (inactive); normalized growth (locus YDR388W, stronger effect = lower value): 0.978 (inactive); normalized growth (locus YDR392W, strain spt3, stronger effect = lower value): 0.832 (inactive); normalized growth (locus YDR502C, strain sam2, stronger effect = lower value): 0.999 (inactive); normalized growth (locus YEL003W, strain gim4, stronger effect = lower value): 0.996 (inactive); normalized growth (locus YEL037C, strain rad23, stronger effect = lower value): 0.99 (inactive); normalized growth (locus YEL061C, strain CIN8 (second series), stronger effect = lower value): 0.975 (inactive); normalized growth (locus YEL061C, strain CIN8, stronger effect = lower value): 1 (inactive); normalized growth (locus YER015W, strain faa2, stronger effect = lower value): 1 (inactive); normalized growth (locus YER016W, strain bim1, stronger effect = lower value): 0.978 (inactive); normalized growth (locus YER110C, stronger effect = lower value): 0.971 (inactive); normalized growth (locus YER111C, strain swi4, stronger effect = lower value): 0.99 (inactive); normalized growth (locus YER155C, strain BEM2 (second series), stronger effect = lower value): 0.952 (inactive); normalized growth (locus YER155C, strain BEM2, stronger effect = lower value): 0.997 (inactive); normalized growth (locus YER167W, strain BCK2, stronger effect = lower value): 1 (inactive); normalized growth (locus YFR010W, strain ubp6, stronger effect = lower value): 0.999 (inactive); normalized growth (locus YGL078C, strain dbp3, stronger effect = lower value): 0.988 (inactive); normalized growth (locus YGL086W, strain mad1, stronger effect = lower value): 0.983 (inactive); normalized growth (locus YGL167C, strain pmr1, stronger effect = lower value): 1 (inactive); normalized growth (locus YGL173C, strain kem1, stronger effect = lower value): 0.961 (inactive); normalized growth (locus YGL227W, strain vid30, stronger effect = lower value): 1 (inactive); normalized growth (locus YGL240W, strain doc1, stronger effect = lower value): 0.92 (inactive); normalized growth (locus YGL248W, strain PDE1, stronger effect = lower value): 1.01 (inactive); normalized growth (locus YGL253W, strain hxk2, stronger effect = lower value): 0.968 (inactive); normalized growth (locus YGR078C, strain PAC10, stronger effect = lower value): 1.02 (inactive); normalized growth (locus YGR135W, strain pre9, stronger effect = lower value): 0.995 (inactive); normalized growth (locus YGR229C, strain SMI1, stronger effect = lower value): 1.04 (inactive); normalized growth (locus YGR252W, strain gcn5, stronger effect = lower value): 0.885 (inactive); normalized growth (locus YHR013C, strain ard1, stronger effect = lower value): 0.96 (inactive); normalized growth (locus YHR027C, strain rpn1, stronger effect = lower value): 0.991 (inactive); normalized growth (locus YHR030C, strain SLT2, stronger effect = lower value): 1 (inactive) and 0.303 (active); normalized growth (locus YHR079C, strain IRE1 (second series), stronger effect = lower value): 0.976 (inactive); normalized growth (locus YHR079C, strain IRE1, stronger effect = lower value): 0.369 (active); normalized growth (locus YHR094C, strain hxt1, stronger effect = lower value): 0.987 (inactive); normalized growth (locus YHR129C, strain ARP1, stronger effect = lower value): 1 (inactive); normalized growth (locus YHR142W, strain chs7, stronger effect = lower value): 0.971 (inactive); normalized growth (locus YHR200W, strain rpn10, stronger effect = lower value): 0.98 (inactive); normalized growth (locus YIL066C, strain RNR3, stronger effect = lower value): 0.994 (inactive); normalized growth (locus YIL073C, strain SPO22, stronger effect = lower value): 0.971 (inactive); normalized growth (locus YIL125W, strain kgd1, stronger effect = lower value): 0.929 (active); normalized growth (locus YIR030C, strain dcg1, stronger effect = lower value): 0.992 (inactive); normalized growth (locus YJL092W, strain hpr5, stronger effect = lower value): 0.982 (inactive); normalized growth (locus YJL095W, strain BCK1 (second series), stronger effect = lower value): 0.988 (inactive); normalized growth (locus YJL095W, strain BCK1, stronger effect = lower value): 1 (inactive) and 0.272 (active); normalized growth (locus YJL115W, strain asf1, stronger effect = lower value): 0.985 (inactive); normalized growth (locus YJL129C, strain trk1, stronger effect = lower value): 0.912 (inactive); normalized growth (locus YJL134W, strain LCB3, stronger effect = lower value): 1.01 (inactive); normalized growth (locus YJL154C, strain vps35, stronger effect = lower value): 0.99 (inactive); normalized growth (locus YJL164C, strain tpk1, stronger effect = lower value): 0.982 (inactive); normalized growth (locus YJL166W, strain qcr8, stronger effect = lower value): 1 (inactive); normalized growth (locus YJL168C, strain set2, stronger effect = lower value): 0.983 (inactive); normalized growth (locus YJL187C, strain SWE1 (second series), stronger effect = lower value): 1.01 (inactive); normalized growth (locus YJL187C, strain SWE1, stronger effect = lower value): 0.97 (inactive); normalized growth (locus YJR043C, strain POL32, stronger effect = lower value): 1.01 (inactive); normalized growth (locus YJR066W, strain TOR1, stronger effect = lower value): 0.492 (active)
